Calls of active or inactive are those of the source. How the calls were made is not given here. Positions of bridges follow the written chain, without caps; N, C: chain ends. Non-standard residues stand in square brackets, D forms with d. Residues, ends and D or L forms follow the SMILES beside them. ξ: configuration not given here. *: point of attachment. ξDab(CH2SO3H) = NC(CCNCS(=O)(=O)O)C(=O)O; Heptanoyl(6-Me) = CC(C)CCCCC(=O)*; Dab = NCC[CH](N)C(=O)O

The test system of this assay is Aerobactin synthetase IucA (Klebsiella pneumoniae hvKP1). Put plainly: IucA enzyme inhibition, primary screen, biochemical, Spectrum library (AID 1346200).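 Further: 100% = wells without compound and 0% = wells lacking enzyme.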 The following applies: malachite green pyrophosphate, A620, at 8 µM, stronger effect = lower value.
On to `CCn1cc(C(=O)O)c(=O)c2cnc(N3CCNCC3)nc21`, for which the activity remaining was 101% (inactive).
Then `Cc1nc(N)cc(C[n+]2csc(CCO)c2C)n1`, with 83.3% (inactive).
Then `O=C(O)c1c2ccccc2cc2ccccc12`, with 116% (inactive); and `c1ccc(-c2ccc(C(c3ccccc3)n3ccnc3)cc2)cc1` (centres undefined), with 111% (inactive).
Take `COC(=O)C[C@H]1C2(C)CC34OC5(C)O[C@@]6([C@H](OC)C(OC(=O)C(C)C)[C@]7(C)C(/C(=C(/OC)C(C)C)C(=O)O[C@H]7c7ccoc7)[C@@]6(O5)[C@H](OC)[C@@]3(OC)C2OC(C)=O)[C@]14C` (some centres undefined): the activity remaining was 119% (inactive).
Then `CO[C@@]12[C@@H]3NC3CN1C1=C(C(=O)C(N)=C(C)C1=O)[C@@H]2COC(N)=O` (some centres undefined), with 95.4% (inactive); and `CCC(C)C1NC(=O)C(CCNCS(=O)(=O)O)NC(=O)C(NC(=O)C(CCNCS(=O)(=O)O)NC(=O)C(NC(=O)C(CCNCS(=O)(=O)O)NC(=O)CCCCC(C)C)C(C)O)CCNC(=O)C(C(C)O)NC(=O)C(CCNCS(=O)(=O)O)NC(=O)C(CCNCS(=O)(=O)O)NC(=O)C(C(C)CC)NC1=O` (centres undefined) ({Heptanoyl(6-Me)}-[ξDab(CH2SO3H)]T[ξDab(CH2SO3H)][Dab][ξDab(CH2SO3H)]II[ξDab(CH2SO3H)][ξDab(CH2SO3H)]T; lactam 4-C; configuration not given here), with 120% (inactive).
Then `CC(=O)O[C@H]1CC[C@]2(C)C3CC[C@@]4(C)C(CC5O[C@@]6(CCC(C)CO6)[C@@H](C)C54)C3CC[C@@H]2C1` (some centres undefined), with 84.2% (inactive); and `COc1ccc2cc1Oc1ccc(cc1)C[C@H]1c3cc(c(OC)cc3CCN1C)Oc1c(OC)c(OC)cc3c1[C@H](C2)N(C)CC3`, with 108% (inactive); and `O=C(O)C1=C(CSc2nnnn2CS(=O)(=O)O)CS[C@@H]2C(NC(=O)[C@H](O)c3ccccc3)C(=O)N12` (some centres undefined), with 116% (inactive).
Then `O=S(=O)(O)CCS`, with 118% (inactive); and `NC(N)=Nc1nc(CSCC/C(N)=N\S(N)(=O)=O)cs1`, with 113% (inactive); and `CCOC(=O)c1c(C)cc(O)c(C=O)c1O`, with 97.7% (inactive).
For `OC/C=C/c1ccc(O)c(O)c1`, the activity remaining is 81.7% (inactive).
As for `COc1ccc2c(c1)OCc1c-2oc2cc(OC)ccc12`, the figure is 90.7% (inactive).
Regarding `CC1Cc2ccccc2N1NC(=O)c1ccc(Cl)c(S(N)(=O)=O)c1` (centres undefined), the activity remaining is 101% (inactive).
As for `CCCc1nc(C(C)(C)O)c(C(=O)OCc2oc(=O)oc2C)n1Cc1ccc(-c2ccccc2-c2nn[nH]n2)cc1`, the figure is 121% (inactive).
Consider `CCC(c1ccc(O)cc1)C(CC)c1ccc(O)cc1` (centres undefined), for which the activity remaining was 121% (inactive).
Then `CC1/C(=N/O)C[C@@H]2C[C@H]1C2(C)C` (some centres undefined), with 110% (inactive); and `Nc1ncnc2nc[nH]c12`, with 105% (inactive).
Regarding `CC(C(=O)O)c1ccc(-c2ccccc2)c(F)c1` (centres undefined), the activity remaining was 104% (inactive).
As for `COc1cc(O)c(C(=O)/C=C/c2ccc(OC)c(O)c2)c(OC)c1`, the activity remaining was 105% (inactive).
For `COc1ccc2c(c1)OC1(O)COc3cc(OC)c(OC)cc3C1=C2` (centres undefined), the activity remaining is 107% (inactive).
Then `Cc1cc(C2CCCCC2)n(O)c(=O)c1`, with 95.7% (inactive).
